Source: ChEMBL document CHEMBL3988442, “University of Dundee, Small-Polar-MMV Screening Library” (2021)

molecular target: AMP-activated protein kinase, AMPK (Homo sapiens) (UniProt P54646+O43741+P54619+Q9UGJ0+Q9Y478+Q13131+Q9UGI9); test: AMP-dependent Kinase enzyme assay. An in vitro enzyme assay that detects ADP turnover that is directly proportional to AMPK activity. This uses naive AMPK that is activated during the assay with MK-8722; type: functional; design: scale not given: direction of the effect not stated beside the values; conditions: 30 µM

| Compound | Percent Effect |
| --- | --- |
| CC(C)COc1cncc(N(C)C2CCN(c3ncccn3)CC2)n1 | 7.4% |
| O=C(c1c(F)cccc1F)N1CCC[C@@H]1Cn1c(=O)oc2ccccc21 | 23.1% |
| CCc1nc2n(n1)CC(NCc1nc3ccccc3o1)CC2 (stereo not given) | 2.97% |
| COCCS(=O)(=O)NCc1ccc(N(C)C)c(C)c1 | 6.36% |
| Cc1cc(N2CCC(n3cc(CCCO)nn3)CC2)ccn1 | 2.02% |
| CCOC(=O)C1(O)CCN(C(=O)Nc2cccc(CC)c2)CC1 | -6.62% |
| CCc1oc(C(=O)NC(C)Cc2cnccn2)cc1CN1CCCC1 (stereo not given) | 0.442% |
| COc1ccc(F)cc1CN(CC(N)=O)C(C)C | -8.18% |
| CN(C)c1cccc(C(=O)Nc2ccn(CCc3ccncc3)n2)c1 | 12.1% |
| Cc1[nH]nc(CCC(=O)N2CCc3c(nc[nH]c3=O)C2)c1C | 4.58% |
| CCN(CC(=O)N(C)C)C(=O)c1ccc(-c2nc(C)cs2)cc1 | 8.68% |
| CC(=O)N[C@@H]1CN(C(=O)c2cccc(C)c2)C[C@H]1O | 8.23% |
| CCN(Cc1cccnc1)C1CCN(c2ccccc2)C1=O (stereo not given) | -2.42% |
| N#Cc1ccc(NCc2cccnc2N2CCC(C(N)=O)CC2)cn1 | 2.13% |
| Cn1cc(S(=O)(=O)Nc2ccc3[nH]c(C4CCC4)nc3c2)cn1 | -6.7% |
| O=C1[C@@H]2C[C@H](O)CCN2C(=O)CN1CCSc1ccccn1 | -5.57% |
| O=C(CC1CC1)N1C[C@@H](O)[C@H](N2CCN(c3ccccc3)CC2)C1 | -9.15% |
| CN1CCC(Nc2ccc(Cl)cc2OCC(F)(F)F)C1=O (stereo not given) | -3.53% |
| CC(C)n1cnnc1SCCN(C)c1ccccc1 | 8.44% |
| COc1ccc(CCC(C)Nc2cccc(SC)c2)cc1 (stereo not given) | -6.2% |

| Compound | Percent Effect |
| --- | --- |
| CSc1ccc(OCCN2CCNC(=O)C2C)cc1 (stereo not given) | 6.4% |
| Cc1nccn1-c1ccc(C(=O)NCC(F)(F)F)nn1 | -3.73% |
| O=C(CCc1nc(-c2cccnc2)no1)NCC1CCN(C2CC2)C1 (stereo not given) | -2.6% |
| Cc1nc(C)n(CCC(=O)NCC2CCCOC2)n1 (stereo not given) | 10.8% |
| O=C(c1cccnc1O)N1CCC2(CCCO2)CC1 | 0.948% |
| Cn1c(N2CC[C@H](O)C2)nc2cc(C(N)=O)ccc21 | 21.4% |
| CCCc1noc(C[S+]([O-])CC(=O)NCc2ccccc2)n1 (stereo not given) | -0.224% |
| CC(=O)N1CCC(NC(=O)CN2CCCc3c(F)ccc(C)c32)CC1 | 3.84% |
| CN(CCOc1ccc(C#N)cc1)CC1CC1 | 22.9% |
| COc1ccc(CN(Cc2ccsc2)CC2CCCO2)cn1 (stereo not given) | 5.75% |
| CN(Cc1noc(-c2ccccc2)n1)C(=O)CSc1nnc(N)s1 | 1.22% |
| COc1ccc(NC(=O)c2cnc(C3CCN(C(C)=O)C3)nc2C)cc1 (stereo not given) | -1.66% |
| CCC(=O)Nc1cccc(OCC(=O)N2C[C@H]3CC[C@H]2C3)c1 | -10.8% |
| OCCC1CCN(c2ccnc3ccsc23)C1 (stereo not given) | 1.38% |
| CCc1cc(N2CCC(NCCc3ccc(C)o3)CC2)nc(C)n1 | 5.69% |
| NC1CCCN(Cc2cccc(C(F)(F)F)c2)C1=O (stereo not given) | -0.911% |
| Cc1nncn1CCN1C(=O)CC2(CCCC2)CC1=O | 9.66% |
| COc1ncc(NCc2cccc(C#N)c2)cc1C(N)=O | 8.6% |
| CC(C)NC(=O)N1CCCCCC1C1CCN(c2ncccn2)CC1 (stereo not given) | -6.91% |
| COCCC1(C(=O)O)CCCN(C(=O)c2cnc3c(c2)CCCC3)C1 (stereo not given) | 2.02% |
